Laboratory results reported in PubChem BioAssay AID1159580 (chemical genetic matrix, 2015).
The whole screen tested about 5,500 compounds, of which about 2,000 (36%) were called active. Roughly 18% stayed inconclusive and do not appear here. Rule as the data show it: active = normalized growth mostly below about 0.91 (no sharp cut-off); inconclusive = no clear call, values can overlap the other calls; inactive = mostly above about 0.92. The list shows a part of the results.

Assay: chemical genetic growth profiling, strain panel (AID 1159580);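 also: tested at 20 µM; growth read once vehicle control cultures reached saturation at 30 °C; 1 = growth at the plate median or of vehicle wells; lower values mean less growth of the strain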
Details: growth OD

Measured: normalized growth

OCC(O)CN1CCN(c2ccccc2)CC1 (configuration not stated)
inactive: S. cerevisiae deletion strains, locus YJR075W, strain HOC1, active compounds read low 0.987 | S. cerevisiae deletion strains, locus YKL009W, strain mrt4, active compounds read low 1.01 | S. cerevisiae deletion strains, locus YKL068W, active compounds read low 0.994 | S. cerevisiae deletion strains, locus YKL085W, strain MDH1 (second series), active compounds read low 0.99 | S. cerevisiae deletion strains, locus YKL085W, strain MDH1, active compounds read low 0.99 | S. cerevisiae deletion strains, locus YKL160W, strain elf1, active compounds read low 0.958 | S. cerevisiae deletion strains, locus YKL190W, strain CNB1, active compounds read low 1.01 | S. cerevisiae deletion strains, locus YKR001C, strain vps1, active compounds read low 1 | S. cerevisiae deletion strains, locus YKR026C, strain gcn3, active compounds read low 0.977 | S. cerevisiae deletion strains, locus YKR091W, strain srl3, active compounds read low 0.982 | S. cerevisiae deletion strains, locus YLL001W, strain dnm1, active compounds read low 0.988 | S. cerevisiae deletion strains, locus YLL026W, active compounds read low 0.988 | S. cerevisiae deletion strains, locus YLL041C, strain sdh2, active compounds read low 0.975 | S. cerevisiae deletion strains, locus YLR027C, strain aat2, active compounds read low 0.992 | S. cerevisiae deletion strains, locus YLR039C, strain RIC1, active compounds read low 1.04 | S. cerevisiae deletion strains, locus YLR058C, strain SHM2, active compounds read low 0.994 | S. cerevisiae deletion strains, locus YLR102C, strain apc9, active compounds read low 1 | S. cerevisiae deletion strains, locus YLR113W, strain HOG1, active compounds read low 0.999 | S. cerevisiae deletion strains, locus YLR221C, strain rsa3, active compounds read low 0.973 | S. cerevisiae deletion strains, locus YLR258W, strain gsy2, active compounds read low 0.992 | S. cerevisiae deletion strains, locus YLR262C, strain YPT6 (second series), active compounds read low 0.959 | S. cerevisiae deletion strains, locus YLR262C, strain YPT6, active compounds read low 1.05 | S. cerevisiae deletion strains, locus YLR268W, strain sec22, active compounds read low 0.953 | S. cerevisiae deletion strains, locus YLR320W, strain mms22, active compounds read low 1 | S. cerevisiae deletion strains, locus YLR330W, strain CHS5, active compounds read low 1.02 | S. cerevisiae deletion strains, locus YLR342W, strain FKS1 (second series), active compounds read low 1.02 | S. cerevisiae deletion strains, locus YLR342W, strain FKS1, active compounds read low 0.993 | S. cerevisiae deletion strains, locus YLR357W, strain rsc2, active compounds read low 0.987 | S. cerevisiae deletion strains, locus YLR370C, strain arc18, active compounds read low 0.978 | S. cerevisiae deletion strains, locus YLR371W, strain rom2, active compounds read low 1 | S. cerevisiae deletion strains, locus YLR384C, strain iki3, active compounds read low 0.987 | S. cerevisiae deletion strains, locus YLR418C, strain cdc73, active compounds read low 0.971 | S. cerevisiae deletion strains, locus YML016C, strain PPZ1, active compounds read low 0.992 | S. cerevisiae deletion strains, locus YML032C, strain rad52, active compounds read low 0.988 | S. cerevisiae deletion strains, locus YML120C, strain ndi1, active compounds read low 0.982 | S. cerevisiae deletion strains, locus YML124C, strain tub3, active compounds read low 0.989 | S. cerevisiae deletion strains, locus YMR058W, strain fet3, active compounds read low 0.969 | S. cerevisiae deletion strains, locus YMR078C, strain ctf18, active compounds read low 0.978 | S. cerevisiae deletion strains, locus YMR125W, strain sto1, active compounds read low 0.995 | S. cerevisiae deletion strains, locus YMR129W, active compounds read low 0.981 | S. cerevisiae deletion strains, locus YMR205C, strain PFK2, active compounds read low 1.01 | S. cerevisiae deletion strains, locus YMR223W, strain ubp8, active compounds read low 1.01 | S. cerevisiae deletion strains, locus YMR231W, strain pep5, active compounds read low 0.989 | S. cerevisiae deletion strains, locus YMR263W, strain SAP30, active compounds read low 0.989 | S. cerevisiae deletion strains, locus YMR307W, strain GAS1, active compounds read low 1.03 | S. cerevisiae deletion strains, locus YNL067W, strain RPL9B, active compounds read low 0.988 | S. cerevisiae deletion strains, locus YNL071W, strain lat1, active compounds read low 0.985 | S. cerevisiae deletion strains, locus YNL128W, strain TEP1, active compounds read low 1 | S. cerevisiae deletion strains, locus YNL153C, strain GIM3, active compounds read low 0.988 | S. cerevisiae deletion strains, locus YNL183C, strain NPR1, active compounds read low 0.908 | S. cerevisiae deletion strains, locus YNL209W, strain ssb2, active compounds read low 0.983 | S. cerevisiae deletion strains, locus YNL233W, strain BNI4, active compounds read low 1.01 | S. cerevisiae deletion strains, locus YNL248C, strain rpa49, active compounds read low 0.925 | S. cerevisiae deletion strains, locus YNL250W, strain rad50, active compounds read low 0.988 | S. cerevisiae deletion strains, locus YNL271C, strain bni1, active compounds read low 0.985 | S. cerevisiae deletion strains, locus YNL298W, strain CLA4, active compounds read low 0.985 | S. cerevisiae deletion strains, locus YNL307C, strain MCK1, active compounds read low 0.997 | S. cerevisiae deletion strains, locus YNL322C, strain KRE1 (second series), active compounds read low 0.97 | S. cerevisiae deletion strains, locus YNL322C, strain KRE1, active compounds read low 1 | S. cerevisiae deletion strains, locus YNR049C, strain mso1, active compounds read low 0.974 | S. cerevisiae deletion strains, locus YNR052C, strain pop2, active compounds read low 1 | S. cerevisiae deletion strains, locus YOL006C, strain TOP1, active compounds read low 0.981 | S. cerevisiae deletion strains, locus YOL012C, strain htz1 0.702 | S. cerevisiae deletion strains, locus YOL147C, strain pex11, active compounds read low 0.991 | S. cerevisiae deletion strains, locus YOR001W, strain rrp6, active compounds read low 0.943 | S. cerevisiae deletion strains, locus YOR061W, strain CKA2, active compounds read low 0.999 | S. cerevisiae deletion strains, locus YOR069W, strain VPS5, active compounds read low 0.986 | S. cerevisiae deletion strains, locus YOR070C, strain gyp1, active compounds read low 0.992 | S. cerevisiae deletion strains, locus YOR080W, strain dia2, active compounds read low 0.988 | S. cerevisiae deletion strains, locus YOR083W, strain WHI5, active compounds read low 0.934 | S. cerevisiae deletion strains, locus YOR106W, strain vam3, active compounds read low 0.943 | S. cerevisiae deletion strains, locus YOR136W, strain idh2, active compounds read low 0.994 | S. cerevisiae deletion strains, locus YOR144C, strain elg1, active compounds read low 0.993 | S. cerevisiae deletion strains, locus YOR184W, strain ser1, active compounds read low 1 | S. cerevisiae deletion strains, locus YOR231W, strain MKK1, active compounds read low 0.979 | S. cerevisiae deletion strains, locus YOR265W, strain rbl2, active compounds read low 0.985 | S. cerevisiae deletion strains, locus YOR270C, strain vph1, active compounds read low 0.981 | S. cerevisiae deletion strains, locus YOR290C, strain snf2, active compounds read low 0.962 | S. cerevisiae deletion strains, locus YOR316C, strain cot1, active compounds read low 0.985 | S. cerevisiae deletion strains, locus YPL051W, strain arl3, active compounds read low 0.974 | S. cerevisiae deletion strains, locus YPL055C, strain LGE1, active compounds read low 1 | S. cerevisiae deletion strains, locus YPL078C, strain atp4, active compounds read low 0.932 | S. cerevisiae deletion strains, locus YPL106C, strain sse1, active compounds read low 0.961 | S. cerevisiae deletion strains, locus YPL240C, strain hsp82, active compounds read low 0.972 | S. cerevisiae deletion strains, locus YPL241C, strain CIN2, active compounds read low 0.997 | S. cerevisiae deletion strains, locus YPL256C, strain CLN2, active compounds read low 0.964 | S. cerevisiae deletion strains, locus YPR119W, strain clb2, active compounds read low 0.992 | S. cerevisiae deletion strains, locus YPR141C, strain kar3, active compounds read low 0.987 | S. cerevisiae deletion strains, locus YPR163C, strain tif3, active compounds read low 0.988 | S. cerevisiae deletion strains, locus YPR167C, strain met16, active compounds read low 0.989 | S. cerevisiae deletion strains, strain wtn01, active compounds read low 0.95 | S. cerevisiae strains, strain wild type, active compounds read low 1
